The structures appear in SMILES notation.

Consider six compounds from ChEMBL document CHEMBL1961873, “Compounds: GSK PKIS; Assays: Nanosyn kinase panel” (2012).

Assay [1] concerns the target Dual specificity protein kinase CLK3 (Homo sapiens) (UniProt P49761). Conditions: at 1 µM.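 Also: each value is the mean inhibition of CLK3.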
Assay [2] deals with Dual specificity tyrosine-phosphorylation-regulated kinase 1A (Homo sapiens) (UniProt Q13627). Conditions: at 0.1 µM.
Assay [3] has the same target. The following applies: at 1 µM.
Assay [4] addresses Dual specificity tyrosine-phosphorylation-regulated kinase 1B (Homo sapiens) (UniProt Q9Y463). Conditions: at 0.1 µM.
Assay [5] has the same target. Conditions: at 1 µM.
For assay [6], the target named is T1, Dual specificity tyrosine-phosphorylation-regulated kinase 2 (Homo sapiens) (UniProt Q92630).
T1 sequence (whole entry): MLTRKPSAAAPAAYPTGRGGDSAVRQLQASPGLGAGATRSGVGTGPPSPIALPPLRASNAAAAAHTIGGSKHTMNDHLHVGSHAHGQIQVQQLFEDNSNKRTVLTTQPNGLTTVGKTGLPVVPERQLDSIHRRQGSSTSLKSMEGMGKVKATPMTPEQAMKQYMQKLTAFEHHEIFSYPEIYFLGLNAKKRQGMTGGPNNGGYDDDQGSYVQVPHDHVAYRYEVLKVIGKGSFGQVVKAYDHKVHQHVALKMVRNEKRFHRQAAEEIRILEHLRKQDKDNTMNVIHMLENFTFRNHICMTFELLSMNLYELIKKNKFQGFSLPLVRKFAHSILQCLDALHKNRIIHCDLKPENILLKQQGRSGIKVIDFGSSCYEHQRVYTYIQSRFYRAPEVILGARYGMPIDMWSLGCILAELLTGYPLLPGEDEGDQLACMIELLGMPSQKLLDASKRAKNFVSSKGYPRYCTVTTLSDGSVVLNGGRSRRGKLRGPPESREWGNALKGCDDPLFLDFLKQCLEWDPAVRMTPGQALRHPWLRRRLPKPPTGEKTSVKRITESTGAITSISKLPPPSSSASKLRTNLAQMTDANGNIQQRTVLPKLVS
Conditions: at 0.1 µM.

The target in assay [7] is T1, Dual specificity tyrosine-phosphorylation-regulated kinase 2 (Homo sapiens). The following applies: at 1 µM.
Assay [8] deals with Glycogen synthase kinase-3 alpha (Homo sapiens) (UniProt P49840). Conditions: at 0.1 µM.
Chain of Glycogen synthase kinase-3 alpha (Homo sapiens) (P49840 2-483 limits assumed): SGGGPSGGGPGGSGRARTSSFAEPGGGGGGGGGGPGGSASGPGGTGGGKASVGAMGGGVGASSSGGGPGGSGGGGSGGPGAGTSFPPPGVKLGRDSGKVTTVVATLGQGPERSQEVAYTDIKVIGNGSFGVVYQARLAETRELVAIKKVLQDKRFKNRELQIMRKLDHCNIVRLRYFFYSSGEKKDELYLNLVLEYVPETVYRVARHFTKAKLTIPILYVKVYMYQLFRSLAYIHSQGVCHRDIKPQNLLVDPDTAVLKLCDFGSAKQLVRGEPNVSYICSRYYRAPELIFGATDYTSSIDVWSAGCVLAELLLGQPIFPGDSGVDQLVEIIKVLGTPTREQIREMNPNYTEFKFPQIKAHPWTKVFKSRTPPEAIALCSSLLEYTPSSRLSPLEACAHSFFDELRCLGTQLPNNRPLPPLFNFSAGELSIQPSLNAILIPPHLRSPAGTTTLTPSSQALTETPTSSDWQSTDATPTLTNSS
For assay [9] the target is unchanged. The following applies: at 1 µM.
The target in assay [10] is Glycogen synthase kinase-3 beta (Homo sapiens) (UniProt P49841). The following applies: at 0.1 µM.
Chain of Glycogen synthase kinase-3 beta (Homo sapiens) (P49841 whole entry, looked up): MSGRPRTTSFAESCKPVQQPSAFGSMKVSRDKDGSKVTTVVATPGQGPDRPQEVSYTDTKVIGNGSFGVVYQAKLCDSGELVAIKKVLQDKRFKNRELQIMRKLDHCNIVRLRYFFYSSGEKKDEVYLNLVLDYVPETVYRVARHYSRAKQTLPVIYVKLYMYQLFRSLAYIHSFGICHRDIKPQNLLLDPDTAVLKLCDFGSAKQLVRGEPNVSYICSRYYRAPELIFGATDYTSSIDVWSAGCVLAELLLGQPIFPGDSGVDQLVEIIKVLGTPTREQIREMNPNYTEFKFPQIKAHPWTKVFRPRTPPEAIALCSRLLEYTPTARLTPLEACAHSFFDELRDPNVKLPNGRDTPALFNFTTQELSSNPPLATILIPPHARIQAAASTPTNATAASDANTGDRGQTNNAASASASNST
Assay [11] shares this target. Conditions: at 1 µM.
Assay [12] addresses Homeodomain-interacting protein kinase 1 (Homo sapiens) (UniProt Q86Z02). Conditions: at 0.1 µM.
Assay [13] shares this target. The following applies: at 1 µM.
In assay [14] the target is T2, Homeodomain-interacting protein kinase 4 (Homo sapiens) (UniProt Q8NE63).
T2 sequence (whole entry): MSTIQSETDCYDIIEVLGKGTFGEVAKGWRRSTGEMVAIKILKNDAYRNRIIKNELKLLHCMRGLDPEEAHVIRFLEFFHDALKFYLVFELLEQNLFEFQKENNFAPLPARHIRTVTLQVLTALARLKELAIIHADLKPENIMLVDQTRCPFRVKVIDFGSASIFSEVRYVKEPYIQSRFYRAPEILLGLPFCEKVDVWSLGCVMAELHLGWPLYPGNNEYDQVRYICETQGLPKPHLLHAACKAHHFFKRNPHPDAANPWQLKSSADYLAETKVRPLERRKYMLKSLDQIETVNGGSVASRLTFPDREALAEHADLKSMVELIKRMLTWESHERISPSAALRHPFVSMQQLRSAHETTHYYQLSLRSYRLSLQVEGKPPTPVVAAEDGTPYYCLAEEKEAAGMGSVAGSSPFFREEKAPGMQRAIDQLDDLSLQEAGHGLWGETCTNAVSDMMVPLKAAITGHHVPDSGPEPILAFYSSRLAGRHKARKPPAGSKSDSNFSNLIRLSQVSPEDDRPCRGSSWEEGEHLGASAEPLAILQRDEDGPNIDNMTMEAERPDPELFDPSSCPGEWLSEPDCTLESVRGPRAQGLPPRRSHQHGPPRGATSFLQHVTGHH
The following applies: at 0.1 µM.

Assay [15] has as its target T2, Homeodomain-interacting protein kinase 4 (Homo sapiens). Conditions: at 1 µM.
Assay [16] deals with Mitogen-activated protein kinase 9 (Homo sapiens) (UniProt P45984). The following applies: at 0.1 µM.
Chain of Mitogen-activated protein kinase 9 (Homo sapiens) (P45984 whole entry, looked up): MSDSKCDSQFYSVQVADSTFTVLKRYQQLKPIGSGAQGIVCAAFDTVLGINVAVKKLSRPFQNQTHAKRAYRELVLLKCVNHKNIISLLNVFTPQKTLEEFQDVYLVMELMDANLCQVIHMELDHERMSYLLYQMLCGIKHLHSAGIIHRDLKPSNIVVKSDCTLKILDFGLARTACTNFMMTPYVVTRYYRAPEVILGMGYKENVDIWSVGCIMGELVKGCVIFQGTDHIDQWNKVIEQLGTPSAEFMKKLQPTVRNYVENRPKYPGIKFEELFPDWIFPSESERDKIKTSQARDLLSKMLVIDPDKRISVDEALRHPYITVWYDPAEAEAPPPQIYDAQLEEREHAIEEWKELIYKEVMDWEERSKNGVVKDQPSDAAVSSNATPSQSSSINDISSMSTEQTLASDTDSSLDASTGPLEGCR
Assay [17] shares this target. Conditions: at 1 µM.
Assay [18] concerns the target Mitogen-activated protein kinase 1 (Homo sapiens) (UniProt P28482). Conditions: at 0.1 µM.
Assay [19] shares this target. The following applies: at 1 µM.
Assay [20] addresses Mitogen-activated protein kinase 3 (Homo sapiens) (UniProt P27361). Conditions: at 0.1 µM.

Chain of Dual specificity protein kinase CLK3 (Homo sapiens) (P49761 whole entry, looked up): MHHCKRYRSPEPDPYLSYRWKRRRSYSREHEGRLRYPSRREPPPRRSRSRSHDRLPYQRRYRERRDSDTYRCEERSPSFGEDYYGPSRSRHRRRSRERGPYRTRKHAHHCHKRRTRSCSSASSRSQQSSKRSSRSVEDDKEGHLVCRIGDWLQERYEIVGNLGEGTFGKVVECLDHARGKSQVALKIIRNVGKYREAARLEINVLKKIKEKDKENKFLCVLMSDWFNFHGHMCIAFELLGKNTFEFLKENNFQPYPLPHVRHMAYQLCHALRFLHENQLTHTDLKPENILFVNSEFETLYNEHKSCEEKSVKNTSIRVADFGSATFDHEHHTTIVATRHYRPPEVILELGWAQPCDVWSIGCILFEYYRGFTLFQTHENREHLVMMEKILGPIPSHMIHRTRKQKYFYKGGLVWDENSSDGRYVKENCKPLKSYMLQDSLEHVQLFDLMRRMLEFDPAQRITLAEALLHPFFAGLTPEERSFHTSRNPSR
Chain of Mitogen-activated protein kinase 3 (Homo sapiens) (P27361 whole entry): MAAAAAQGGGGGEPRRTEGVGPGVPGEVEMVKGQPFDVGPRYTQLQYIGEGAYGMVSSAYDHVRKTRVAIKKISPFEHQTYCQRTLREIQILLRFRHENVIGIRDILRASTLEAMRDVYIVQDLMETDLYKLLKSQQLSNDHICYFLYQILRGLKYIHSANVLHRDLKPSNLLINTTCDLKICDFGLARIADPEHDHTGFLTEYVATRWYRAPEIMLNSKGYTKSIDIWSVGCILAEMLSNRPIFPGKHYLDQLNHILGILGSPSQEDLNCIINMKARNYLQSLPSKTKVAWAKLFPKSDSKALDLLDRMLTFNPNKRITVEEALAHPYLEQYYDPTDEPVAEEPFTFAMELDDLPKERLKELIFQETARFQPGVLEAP
Chain of Homeodomain-interacting protein kinase 1 (Homo sapiens) (Q86Z02 whole entry, looked up): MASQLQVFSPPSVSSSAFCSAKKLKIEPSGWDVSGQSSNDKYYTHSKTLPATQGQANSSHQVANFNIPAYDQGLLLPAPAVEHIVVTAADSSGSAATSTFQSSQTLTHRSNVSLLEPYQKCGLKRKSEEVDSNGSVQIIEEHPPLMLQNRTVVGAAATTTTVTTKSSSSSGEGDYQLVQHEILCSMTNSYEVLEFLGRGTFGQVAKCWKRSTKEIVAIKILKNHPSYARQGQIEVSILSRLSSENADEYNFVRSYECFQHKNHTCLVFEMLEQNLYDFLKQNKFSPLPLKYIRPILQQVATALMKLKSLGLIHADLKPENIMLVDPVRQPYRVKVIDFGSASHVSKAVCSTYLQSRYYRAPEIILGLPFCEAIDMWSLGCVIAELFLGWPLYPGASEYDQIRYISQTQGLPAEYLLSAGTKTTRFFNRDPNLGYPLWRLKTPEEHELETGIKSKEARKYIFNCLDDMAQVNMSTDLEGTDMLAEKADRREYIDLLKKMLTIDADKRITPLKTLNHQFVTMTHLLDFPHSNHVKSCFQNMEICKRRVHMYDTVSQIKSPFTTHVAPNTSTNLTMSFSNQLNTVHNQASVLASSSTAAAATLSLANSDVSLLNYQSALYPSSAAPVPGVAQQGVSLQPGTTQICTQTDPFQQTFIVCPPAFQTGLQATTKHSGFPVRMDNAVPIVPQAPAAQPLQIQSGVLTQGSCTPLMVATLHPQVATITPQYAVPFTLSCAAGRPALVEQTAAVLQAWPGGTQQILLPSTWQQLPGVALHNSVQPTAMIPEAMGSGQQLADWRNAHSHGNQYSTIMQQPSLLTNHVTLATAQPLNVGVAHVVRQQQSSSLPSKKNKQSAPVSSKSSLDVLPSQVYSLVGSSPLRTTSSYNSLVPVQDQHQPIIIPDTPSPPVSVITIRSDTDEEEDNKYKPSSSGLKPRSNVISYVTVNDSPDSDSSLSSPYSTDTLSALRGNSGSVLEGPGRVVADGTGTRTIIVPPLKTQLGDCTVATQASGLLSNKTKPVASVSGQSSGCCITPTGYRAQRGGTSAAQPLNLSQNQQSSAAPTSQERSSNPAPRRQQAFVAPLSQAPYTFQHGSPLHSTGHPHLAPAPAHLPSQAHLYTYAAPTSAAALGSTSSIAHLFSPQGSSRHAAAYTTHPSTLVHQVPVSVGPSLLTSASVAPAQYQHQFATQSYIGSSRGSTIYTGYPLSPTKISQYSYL
Chain of Mitogen-activated protein kinase 1 (Homo sapiens) (P28482 whole entry): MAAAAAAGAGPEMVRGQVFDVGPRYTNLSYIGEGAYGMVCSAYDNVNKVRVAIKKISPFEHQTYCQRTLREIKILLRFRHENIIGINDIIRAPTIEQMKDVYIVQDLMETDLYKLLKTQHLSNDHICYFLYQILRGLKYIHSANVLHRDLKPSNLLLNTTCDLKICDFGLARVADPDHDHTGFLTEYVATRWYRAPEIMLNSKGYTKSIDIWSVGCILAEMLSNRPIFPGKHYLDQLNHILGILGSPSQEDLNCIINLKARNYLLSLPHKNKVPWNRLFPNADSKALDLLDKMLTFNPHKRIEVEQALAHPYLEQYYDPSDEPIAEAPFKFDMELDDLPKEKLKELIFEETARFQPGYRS
Chain of Dual specificity tyrosine-phosphorylation-regulated kinase 1B (Homo sapiens) (Q9Y463 whole entry, looked up): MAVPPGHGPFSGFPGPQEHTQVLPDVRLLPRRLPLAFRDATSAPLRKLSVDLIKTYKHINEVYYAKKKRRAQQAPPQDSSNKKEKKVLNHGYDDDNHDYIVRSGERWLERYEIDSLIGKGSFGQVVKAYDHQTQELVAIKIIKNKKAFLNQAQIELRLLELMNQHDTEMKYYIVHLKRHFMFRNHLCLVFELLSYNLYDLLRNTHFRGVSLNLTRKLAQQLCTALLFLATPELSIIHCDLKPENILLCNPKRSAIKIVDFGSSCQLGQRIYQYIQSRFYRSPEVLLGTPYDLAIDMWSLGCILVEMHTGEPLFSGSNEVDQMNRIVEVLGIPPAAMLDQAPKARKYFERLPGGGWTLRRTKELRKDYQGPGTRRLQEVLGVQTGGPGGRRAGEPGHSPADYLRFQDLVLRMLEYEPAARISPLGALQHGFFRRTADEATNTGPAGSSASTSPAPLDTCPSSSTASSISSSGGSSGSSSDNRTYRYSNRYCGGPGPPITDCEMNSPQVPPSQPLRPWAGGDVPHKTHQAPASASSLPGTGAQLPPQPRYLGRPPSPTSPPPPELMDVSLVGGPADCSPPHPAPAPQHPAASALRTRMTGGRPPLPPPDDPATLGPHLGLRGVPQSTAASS

The term inhibition denotes the relative decrease from the control value, in per cent. For the compound `COC(=O)Nc1nc2ccc(Oc3ccc(NC(=O)Nc4cc(C(F)(F)F)ccc4F)cc3)cc2s1`, the inhibition in [1] was 0.05%; in assay [2], 0.96%; in assay [3], 2.5%; in assay [4], 1.09%; in [5], 2.02%; in assay [6], -0.29%. The inhibition in [7] is 0.21%; in assay [8], 0.71%; in assay [9] it was 4.01%; in assay [10], -0.46%; in assay [11], 5.68%; in assay [12], -1.19%. Moreover, the inhibition in assay [13] was 0.81%; in assay [14] it was 6.92%; in [15] it was 33.5%; in assay [16], -0.14%; in assay [17], 3.25%; in [18] it was -1.09%. In addition, the inhibition was 0.7% in assay [19] and 0.14% in assay [20].
As to `O=C1Nc2ccccc2/C1=C1\CCc2cc(O)ccc21`, the inhibition in assay [1] is 3.11%; in assay [2], 7.28%; in assay [3], 34%; in assay [4] it was 2.1%; in assay [5], 17.7%; in [6], 5.9%. In addition, the inhibition is 24.7% in assay [7]; 3.11% in assay [8]; 10.5% in assay [9]; 1.77% in assay [10]; 7.64% in [11]; -1.14% in assay [12]. Besides, the inhibition came out at 7.57% in assay [13]; 0.76% in [14]; 10.8% in [15]; 5.71% in assay [16]; 9.88% in assay [17]; 5.77% in assay [18]. Also, the inhibition in [19] amounted to 6.56%; in assay [20], 5.82%.
Turning to `NS(=O)(=O)c1ccc(N/N=C2\C(=O)Nc3ccc(C(=O)NCc4ccncc4)cc32)cc1`, the inhibition is 3.91% in assay [1]; 2.11% in [2]; 9.79% in assay [3]; 1.01% in assay [4]; 11.3% in assay [5]; 2.69% in assay [6]. Moreover, the inhibition in assay [7] came out at 8.09%; in assay [8], 35.3%; in assay [9], 75.7%; in [10] it was 38.4%; in [11], 77.1%; in assay [12], 10.9%. Also, the inhibition in assay [13] was 42.5%; in assay [14], 12.2%; in assay [15], 45.9%; in assay [16] it was 2.55%; in assay [17], 8.96%; in [18], 14.9%. For the same compound, the inhibition in assay [19] stood at 55.3%; in assay [20], 5.64%.
For `CN1CCC(n2cnc(-c3ccc(F)cc3)c2-c2ccnc(NCCO)n2)CC1`, the inhibition in assay [1] was 3.15%; in [2], 3.36%; in assay [3] it was 3.78%; in assay [4], -0.1%; in [5], 1.43%; in [6], 2.57%. The inhibition is 3.9% in [7]; 3.17% in [8]; 5.09% in assay [9]; 3.17% in [10]; 7.21% in assay [11]; 3.91% in assay [12]. In addition, the inhibition was found to be 7.67% in assay [13]; 2.19% in assay [14]; 4.16% in assay [15]; 8.58% in [16]; 37.3% in [17]; 2.94% in [18]. Moreover, the values for the inhibition in [19] and in assay [20] were 6.12% and 3.9%, respectively.
Turning to `CS(=O)(=O)CCNCc1ccc(-c2ccc3ncnc(Nc4ccc(OCc5ccccc5)cc4)c3c2)o1`, the inhibition in assay [1] is 0.48%; in assay [2], 1.93%; in [3] it was 4.22%; in assay [4] it was -0.07%; in assay [5] it was 1.88%; in assay [6], 5.3%. Further, the inhibition in [7] is 2.62%; in [8], 2.32%; in assay [9] it was 3.44%; in assay [10] it was 1.65%; in [11], 3.37%; in assay [12], -0.23%. Further, the inhibition in assay [13] was found to be 3.06%; in assay [14], 0.8%; in assay [15], 4.91%; in [16] it was 2.23%; in assay [17], 2.48%; in assay [18] it was 4.02%. Moreover, the inhibition in assay [19] came to 3.85%; in assay [20], 2.1%.
For the compound `Cc1cc(O)cc(C)c1/C=C/c1cncc(C(N)=O)c1`, the inhibition stood at 3.45% in [1]; 2.36% in assay [2]; 6.61% in [3]; 0.87% in assay [4]; 2.81% in [5]; 1.62% in assay [6]. The inhibition in assay [7] stood at 3.99%; in assay [8] it was 1.54%; in assay [9], 4.08%; in [10], 1.76%; in [11], 1.95%; in assay [12], 0.55%. Further, the inhibition in [13] turned out to be 3.38%; in assay [14] it was 0.22%; in assay [15] it was 1.54%; in assay [16] it was 1.69%; in assay [17], 2.53%; in [18], 1.25%. The inhibition in assay [19] is 2.53%; in [20] it was 0.31%.
